Data on 40 molecules can be found in PubChem BioAssay (NCI).

This is part of a sample that, as a whole, favours compounds with a hit. Of some 83,000 tested, about 20% had one in any assay.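 Cell lines were cultured in 96-well plates, exposed to a single compound concentration, and assessed for percent growth 48 hours later.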 Active and inactive are the calls of the source. Rule for the calls: active = growth percent below 10; inactive = the rest.

One assay relates to RXF 393 renal. The experiment in a line: NCI-60 one-dose screen, 48 h (100 = growth as untreated, 0 = no growth, -100 = all killed). As to conditions: 10 µM.
Take `CCn1c(CSc2nc3ccccc3c(=O)n2CCc2ccccc2)n[nH]c1=S`: the growth was 85.2% (inactive).

Take `Cc1cc(Br)nnc1Br`: the growth was 120% (inactive).

As for `Cc1ccc(NC(=S)NNC(=S)Nc2ccc(C)cc2)cc1`, the growth is 91.5% (inactive).

For `COc1ccc(C2CC(c3cccs3)=NN2c2ccc(S(N)(=O)=O)cc2)cc1` (centres undefined), the growth was 93.6% (inactive).

For `CC[N+](CC)=c1ccc2nc3c(cc(NCc4ccccc4)c4ccccc43)oc-2c1`, the growth is -91.4% (active).

As to `COC1=CC(=O)OC(c2ccc(OC)cc2)C1` (centres undefined), the growth is 113% (inactive).

For the molecule `COc1ccccc1-n1c(-c2csc(NC(C)=O)n2)n[nH]c1=S`, the growth is 102% (inactive).

`C#CC(C)(O)[C@@H]1C[C@H](CC(=O)O)C1(C)C` (some centres undefined): the growth is 134% (inactive).

For `COc1nc2c(c(=O)n1C)CN(c1ccccc1)C(=O)C(C)N2` (centres undefined), the growth is 95.2% (inactive).

For the molecule `C=CCNCCN1C(=O)c2ccc3c4c(ccc(c24)C1=O)C(=O)N(CCNCC=C)C3=O`, the growth was -74.3% (active).

Turning to `COc1cc(-c2ccc[nH]2)[nH]c1/C=C1\N=C(C)C(C(=O)NC(C)C)=C1C`, the growth was 47.6% (inactive).

With `O=C1c2ccccc2C(=O)N1CCCCNc1ccccc1`, the growth is 104% (inactive).

In the case of `CC(C)c1ccc(C(C)C(=O)N(CC2=C(C(C)c3ccccn3)c3ccccc3C2)C(C)C)cc1` (centres undefined), the growth is 45.6% (inactive).

Regarding `Cc1ccc(C)c(COc2cc(NC(=O)c3ccc4c(c3)OCO4)ccc2N(C)S(C)(=O)=O)c1`, the growth was -1.01% (active).

For `Cc1cc(NC(=O)c2ccc(C)c(Nc3nccc(-c4cccnc4)n3)c2)cc(-n2cnc(C)c2)c1`, the growth is -3.26% (active).

Take `COc1ccc(C2CC(c3cc(OC)c(OC)c(OC)c3)=NN2)cc1` (centres undefined): the growth is 92.5% (inactive).

In the case of `CC1OC2CC(=O)OC2C2=C1C(=O)c1c(O)c3c(c(O)c1C2=O)C1CC(O)C3(O)C(C)O1` (centres undefined), the growth is -91.1% (active).

For `Nc1ncc(-c2cnn(C3CCNCC3)c2)cc1-c1nc2ccccc2o1`, the growth was -29.5% (active).

Turning to `CCCCCCCCCCCC[n+]1c(C)cc(N)c2ccccc21`, the growth is -27.7% (active).

On to `COc1ccc(-c2nn(-c3cccc(Cl)c3)cc2/C=C2\NC(=S)N(c3ccc(Cl)cc3)C2=O)cc1`, for which the growth is -7.45% (active).

As for `CC(=O)Nc1cc2c(cc1Cl)Cc1cc(Cl)ccc1-2`, the growth was 98.7% (inactive).

For the molecule `COC(=O)CC[C@@H](C)[C@H]1CC[C@H]2[C@@H]3CC[C@@H]4C[C@H](O)CC[C@]4(C)[C@H]3C[C@H](O)[C@]12C`, the growth is 110% (inactive).

With `O=C1NC(=O)c2c(CCCSc3nc4ccccc4c(=O)n3CCc3ccccc3)cccc21`, the growth is 92.8% (inactive).

With `Cc1ccc(C2=NN(c3ccc(S(C)(=O)=O)cc3)C(=O)CC2)cc1`, the growth was 15.4% (inactive).

Consider `CCOC(=O)Cn1c(=O)c2sc3ncccc3c2n2nnc(-c3ccccc3)c12`, for which the growth is 112% (inactive).

With `COc1ccc(-c2nn(-c3cccc(Cl)c3)cc2-c2c(C#N)c(=O)n3[nH]c(-c4ccccc4)nc3c2C#N)cc1`, the growth was 95.9% (inactive).

Consider `NC(N)=N/N=C(\c1ccccc1)C(O)c1ccccc1` (centres undefined), for which the growth was 98.8% (inactive).

As to `COc1ccc2c(c1)C(CC(=O)NN)CCC2` (centres undefined), the growth was 115% (inactive).

Turning to `Cc1cc(=O)n2nnc3cc(C(F)(F)F)ccc3n12`, the growth is 123% (inactive).

Regarding `NS(=O)(=O)c1ccc(N2N=C(c3ccccc3)CCC2=O)cc1`, the growth was 110% (inactive).

Regarding `COc1ccc(-c2nc(-c3nc4ccc(C)cc4[nH]3)cc3c2[nH]c2ccccc23)cc1`, the growth is 27.9% (inactive).

On to `COc1cc(C2CC(c3ccccc3)=NN2C(C)=O)cc(OC)c1OC` (centres undefined), for which the growth was 55% (inactive).

`CSc1ccc(-c2cc(-c3ccc(NC(=O)CCCN4CCCC4)cc3)nc(-c3ccc(NC(=O)CCCN4CCCC4)cc3)c2)cc1`: the growth was 51.1% (inactive).

Take `CC(C1=C(CN(C(=O)Cc2cn(-c3ccccc3)nc2-c2ccc(Cl)cc2)C(C)C)Cc2ccccc21)c1ccccn1` (centres undefined): the growth was 86.7% (inactive).

In the case of `O=C1OC(C(Cl)(Cl)Cl)OC1C(Cl)(Cl)Cl` (centres undefined), the growth was 116% (inactive).

The test system of the next assay is SF-268 CNS. Described as above. Conditions: 10 µM.
As to `O=C(COc1cccc(/C=C2\CSc3ccccc3C2=O)c1)c1ccc(Cl)cc1`, the growth was 29.9% (inactive).

In the case of `CCn1c(CSc2nc3ccccc3c(=O)n2CCc2ccccc2)n[nH]c1=S`, the growth is 98.4% (inactive).

`COc1ccc2nc3cc(Cl)ccc3c(NCCCNCCO)c2c1`: the growth is -13.2% (active).

With `Cc1cc(Br)nnc1Br`, the growth is 107% (inactive).

As for `Cc1ccc(NC(=S)NNC(=S)Nc2ccc(C)cc2)cc1`, the growth was 85% (inactive).

With `COc1ccc(C2CC(c3cccs3)=NN2c2ccc(S(N)(=O)=O)cc2)cc1` (centres undefined), the growth was 97.6% (inactive).

In the case of `CC[N+](CC)=c1ccc2nc3c(cc(NCc4ccccc4)c4ccccc43)oc-2c1`, the growth was -15.9% (active).

For `COC1=CC(=O)OC(c2ccc(OC)cc2)C1` (centres undefined), the growth is 96.5% (inactive).

On to `COc1ccccc1-n1c(-c2csc(NC(C)=O)n2)n[nH]c1=S`, for which the growth is 111% (inactive).

For `COc1cc(NC(=O)C2=C(N3CCOCC3)/C(=C/c3ccc(Cl)cc3)CC2)cc(OC)c1OC`, the growth is 114% (inactive).

With `C#CC(C)(O)[C@@H]1C[C@H](CC(=O)O)C1(C)C` (some centres undefined), the growth is 105% (inactive).

With `COc1nc2c(c(=O)n1C)CN(c1ccccc1)C(=O)C(C)N2` (centres undefined), the growth is 97.1% (inactive).

For the molecule `C=CCNCCN1C(=O)c2ccc3c4c(ccc(c24)C1=O)C(=O)N(CCNCC=C)C3=O`, the growth is -17.5% (active).

With `COc1cc(-c2ccc[nH]2)[nH]c1/C=C1\N=C(C)C(C(=O)NC(C)C)=C1C`, the growth is 44.4% (inactive).

For the molecule `O=C1c2ccccc2C(=O)N1CCCCNc1ccccc1`, the growth was 54.1% (inactive).

`CC(C)c1ccc(C(C)C(=O)N(CC2=C(C(C)c3ccccn3)c3ccccc3C2)C(C)C)cc1` (centres undefined): the growth was 46% (inactive).

For `Cc1ccc(C)c(COc2cc(NC(=O)c3ccc4c(c3)OCO4)ccc2N(C)S(C)(=O)=O)c1`, the growth was 20.8% (inactive).

`Cc1cc(NC(=O)c2ccc(C)c(Nc3nccc(-c4cccnc4)n3)c2)cc(-n2cnc(C)c2)c1`: the growth is 73.3% (inactive).

On to `COc1ccc(C2CC(c3cc(OC)c(OC)c(OC)c3)=NN2)cc1` (centres undefined), for which the growth was 74.2% (inactive).

In the case of `CC1OC2CC(=O)OC2C2=C1C(=O)c1c(O)c3c(c(O)c1C2=O)C1CC(O)C3(O)C(C)O1` (centres undefined), the growth was 1.92% (active).

Regarding `Nc1ncc(-c2cnn(C3CCNCC3)c2)cc1-c1nc2ccccc2o1`, the growth was -0.542% (active).

With `CCCCCCCCCCCC[n+]1c(C)cc(N)c2ccccc21`, the growth is 19.6% (inactive).

Turning to `COc1ccc(-c2nn(-c3cccc(Cl)c3)cc2/C=C2\NC(=S)N(c3ccc(Cl)cc3)C2=O)cc1`, the growth was 38% (inactive).

Consider `CC(=O)Nc1cc2c(cc1Cl)Cc1cc(Cl)ccc1-2`, for which the growth is 88.4% (inactive).

In the case of `COC(=O)CC[C@@H](C)[C@H]1CC[C@H]2[C@@H]3CC[C@@H]4C[C@H](O)CC[C@]4(C)[C@H]3C[C@H](O)[C@]12C`, the growth was 95.6% (inactive).

As for `O=C1NC(=O)c2c(CCCSc3nc4ccccc4c(=O)n3CCc3ccccc3)cccc21`, the growth is 91.2% (inactive).

For `Cc1ccc(C2=NN(c3ccc(S(C)(=O)=O)cc3)C(=O)CC2)cc1`, the growth was 55.2% (inactive).

Turning to `CCOC(=O)Cn1c(=O)c2sc3ncccc3c2n2nnc(-c3ccccc3)c12`, the growth is 112% (inactive).

Consider `c1ccc(CCCCc2ccc3ccccc3n2)cc1`, for which the growth is 99% (inactive).

`COc1ccc(-c2nn(-c3cccc(Cl)c3)cc2-c2c(C#N)c(=O)n3[nH]c(-c4ccccc4)nc3c2C#N)cc1`: the growth is 101% (inactive).

Regarding `COc1ccc2c(c1)C(=O)/C(=C/c1cccc(OCC(=O)c3ccc([N+](=O)[O-])cc3)c1)CO2`, the growth was 62.8% (inactive).

For `COc1ccc2c(c1)C(CC(=O)NN)CCC2` (centres undefined), the growth is 96.3% (inactive).

With `Cc1cc(=O)n2nnc3cc(C(F)(F)F)ccc3n12`, the growth was 107% (inactive).

Consider `NS(=O)(=O)c1ccc(N2N=C(c3ccccc3)CCC2=O)cc1`, for which the growth was 176% (inactive).

For the molecule `COc1ccc(-c2nc(-c3nc4ccc(C)cc4[nH]3)cc3c2[nH]c2ccccc23)cc1`, the growth is 50.3% (inactive).

On to `COc1cc(C2CC(c3ccccc3)=NN2C(C)=O)cc(OC)c1OC` (centres undefined), for which the growth is 46.2% (inactive).

As for `CSc1ccc(-c2cc(-c3ccc(NC(=O)CCCN4CCCC4)cc3)nc(-c3ccc(NC(=O)CCCN4CCCC4)cc3)c2)cc1`, the growth was 48.6% (inactive).

For the molecule `CC(C1=C(CN(C(=O)Cc2cn(-c3ccccc3)nc2-c2ccc(Cl)cc2)C(C)C)Cc2ccccc21)c1ccccn1` (centres undefined), the growth is 74.5% (inactive).

Regarding `O=C1OC(C(Cl)(Cl)Cl)OC1C(Cl)(Cl)Cl` (centres undefined), the growth was 103% (inactive).
